Source: PubChem BioAssay
Shown are actives, neighbours in structure and some others; about 1.9% of the full set was active somewhere.
HTR5A ag: HTR5A agonists in luminescence cell assay, primary screen, counter-screen for OPRM1-OPRD1 heterodimer agonist project, full-deck HTS; 5-hydroxytryptamine receptor 5A (Homo sapiens), P47898; cell-based; activation, % at 9.3 µM; actives 0.61% (n = 340,000); in the data active = activation mostly above about 9.5%, no sharp cut-off; inactive = mostly below about 7.6%
HTR5A inv ctr: HTR5A inverse agonists in luminescence cell assay, primary screen, counter-screen for OPRM1-OPRD1 heterodimer inverse agonist project, full-deck HTS; 5-hydroxytryptamine receptor 5A (Homo sapiens), P47898; HTR5A cell line, inverse agonism; inhibition, % at 9.3 µM; actives 0.083% (n = 340,000); AID 504634, 2011; in the data active = inhibition mostly above about 23%, no sharp cut-off; inactive = mostly below about 18%
MsrA inhibitor: bovine MsrA enzyme inhibitors, primary screen, biochemical, absorbance, HTS. Methionine sulfoxide reductase A (Bos taurus). purified bovine MsrA, absorbance read-out. inhibition, % at 15.5 µM. actives 0.75% (n = 360,000)
OPRM1-OPRD1 ag: agonists of OPRM1-OPRD1 heterodimerization, primary screen, cell-based, luminescence; cells; activation, % at 9.3 µM; Mu-type opioid receptor (Homo sapiens) + Delta-type opioid receptor (Homo sapiens), …; actives 0.3% (n = 340,000); in the data active = activation above about 18%
OPRM1-OPRD1 inv: inverse agonists of MOR-DOR heterodimerization, primary screen, cell-based, luminescence; actives 0.21% (n = 340,000); cell-based MOR-DOR heterodimer luminescence, inverse agonism; inhibition, % at 9.3 µM; Mu-type opioid receptor (Homo sapiens) + Delta-type opioid receptor (Homo sapiens), …; AID 504357, 2011; in the data active = inhibition above about 22%, passing the limit was not always enough
bovine MsrA act: bovine MsrA enzyme activators, primary screen, biochemical, absorbance, HTS; actives 0.3% (n = 360,000); AID 602163, 2012; purified bovine MsrA, absorbance read-out; Methionine sulfoxide reductase A (Bos taurus); activation, % at 10.6 µM; in the data active = activation above about 7.5%
MsrA inh confirm: bovine MsrA inhibitors, retest, confirmation, biochemical, absorbance, HTS | shares compounds with MsrA inhibitor | purified bovine MsrA, absorbance read-out | inhibition, % at 15.5 µM | actives 41% (n = 2,300);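 note: coupled to thioredoxin reductase with NADPH and selenocystamine and DMSO as substrate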
Large screens that a line does not name were inactive (follow-up assays come after a bar, where shown). Cut-off read from the data, not from the text of the source, unless noted: active = inhibition above about 4.5%; inactive = the rest.

CN1CCN(C(=O)/C=C/c2ccc3c(c2)OCO3)CC1	none
O=C(N/N=C/c1cc([N+](=O)[O-])ccc1O)C1CC1	MsrA inhibitor 5.4 | MsrA inh confirm inactive
Cc1nc2ccccn2c1C(=O)N/N=C/c1ccc([N+](=O)[O-])o1	MsrA inhibitor 5.2 | MsrA inh confirm inactive
COc1ccc(CNC(=O)c2ccncc2)cc1	none
COCCN(C(=O)c1ccc(-c2ccc([N+](=O)[O-])cc2)o1)c1c(N)n(CC(C)C)c(=O)[nH]c1=O	MsrA inhibitor 4.7 | MsrA inh confirm 4.6
COc1cccc(-c2cc3c(-n4cccc4)ncnc3o2)c1	MsrA inhibitor 5.5 | MsrA inh confirm inactive
O=C(c1cnc2sccn2c1=O)N1CCc2ccccc2C1	MsrA inhibitor 4.8 | MsrA inh confirm inactive
C=CCCC1CN(Cc2ccc(OC)cc2)S(=O)(=O)c2c(NCc3cc(OC)c(OC)c(OC)c3)cccc2O1 (stereo not given)	none (no result: HTR5A ag, HTR5A inv ctr, OPRM1-OPRD1 ag, OPRM1-OPRD1 inv, bovine MsrA act)
COc1ccc(C(=O)N/N=C/c2ccc(SC)cc2)cc1	MsrA inhibitor 5.2 | MsrA inh confirm 5.9
Cc1ccccc1CN1[C@@H](C)[C@H](c2ccccc2)Oc2cccc(NCC(C)C)c2S1(=O)=O	none (no result: HTR5A ag, HTR5A inv ctr, OPRM1-OPRD1 ag, OPRM1-OPRD1 inv, bovine MsrA act)
COc1ccc(C(=O)NC(C)c2ccccc2)cc1Br (stereo not given)	none
O=C(O)c1cc(N/N=C/C=C/c2ccccc2)ccc1Cl	MsrA inhibitor 5.1 | MsrA inh confirm inactive
